The whole screen tested about 98,000 compounds, of which about 4,900 (5%) were called active. Rule as the data show it: active = inhibition above about 30%; inactive = the rest. What follows is part of a selection rich in actives, with near analogues and random picks from the rest.
Experiment: yeast control strain growth suppression – counter-screen for post-Golgi transport modulator project, primary screen (AID 738)
Settings: efflux-deficient yeast background strain, growth absorbance A615, 16 h; at 10 µM; active compounds read high

SMILES | inhibition
Cc1ccc(Cc2c(C)nc3nc(SCC(=O)NCCN4CCOCC4)nn3c2C)cc1 | 20% (inactive)
COC(=O)C(NC(=O)c1ccc(OC)cc1)(Nc1ncc(S(=O)(=O)c2ccc([N+](=O)[O-])cc2)s1)C(F)(F)F (stereo not drawn) | 6.12% (inactive)
COc1ccc(C)cc1S(=O)(=O)NC1CCCCC1 | 2.46% (inactive)
NC(=O)c1c(NC(=O)CSc2nnc(-c3ccco3)n2N)sc2c1CCCC2 | -1.04% (inactive)
O=C(CCn1c(=S)[nH]c2ccccc2c1=O)NCCCN1CCCC1=O | 18.7% (inactive)
COc1cccc(N2CCN(C(=O)Nc3ccc4c(c3)NC(=O)CO4)CC2)c1 | 4.59% (inactive)
Cc1cc(-c2ccccc2)n2nc(C)c(-c3ccccc3)c2n1 | 0.91% (inactive)
CCOc1ccc(CNC(=O)C2CCC(=O)N2C2CCCC2)cc1OC (stereo not drawn) | 13.3% (inactive)
O=C1c2cccc3cc(Br)cc(c23)C(=O)N1Nc1ccccc1 | 12.1% (inactive)
CCOc1ccc(C(CCc2ccccc2)NC(=O)c2ccc(OC)c(OC)c2)cc1OCC (stereo not drawn) | -3.35% (inactive)
CCCn1c(SCC(N)=O)nnc1C(C)C | 5.31% (inactive)
COc1ccc(Cl)cc1C(=O)NCC#N | 18.5% (inactive)
COc1ccc(NC(=O)/C(Cl)=C(/Cl)S(=O)Cc2ccc(C)cc2)cn1 (stereo not drawn) | 102% (active)
O=C(O)c1ccc(NS(=O)(=O)c2cccc3nsnc23)cc1 | 18% (inactive)
C=CCNc1nc(N)c(C(=C(C#N)C#N)c2ccccc2)s1 | 5.44% (inactive)
Cc1ccc(C(=O)NC2CCN(C(=O)N3CCOCC3)CC2)cc1 | 7.51% (inactive)
CCC(C)Sc1nnc(-c2c[nH]c3ccccc23)n1CCOC (stereo not drawn) | 0.59% (inactive)
Cc1cc(C(=O)Nc2c(C)nn(Cc3ccccc3)c2C)on1 | 8.88% (inactive)
CCCn1c(SCC(=O)Nc2c(C)cccc2C)nnc1C(C)C | -4.88% (inactive)
CCCC(C(=O)NCc1ccco1)N(C(=O)CNS(=O)(=O)c1ccccc1)C1CCCC1 (stereo not drawn) | -6.03% (inactive)
Cn1cnc([N+](=O)[O-])c1Sc1ccccc1 | 7.56% (inactive)
Cc1ccc(SCC2=NNC(=O)C2)cc1 | -3.86% (inactive)
Cc1cc(C(=O)Nc2ccccc2N2CCOCC2)c2ccccc2n1 | 6.17% (inactive)
Cc1ccsc1-c1nc(CSCC(=O)NCCN2CCCC2)c(C)o1 | 34.5% (active)
CCn1c(=O)c(=O)n(CC)c2cc(S(=O)(=O)N3CCc4ccccc43)ccc21 | 12.6% (inactive)

SMILES | inhibition
Cc1ccc(C2CC2C(=O)NN)cc1 (stereo not drawn) | -1.07% (inactive)
CC(C)NS(=O)(=O)c1ccc(OCC(=O)Nc2ccc3c(c2)OCCO3)cc1 | 3.4% (inactive)
O=C(CSCc1ccccc1Cl)NNC(=O)c1ccccc1 | 3.42% (inactive)
CC1CCN(c2nc3c(c(=O)[nH]c(=O)n3C)n2CCCc2ccccc2)CC1 | 30.6% (active)
Cc1ccc(-c2ccnc3nc(Sc4ncc(C(F)(F)F)cc4Cl)nn23)cc1 | 36.2% (active)
COc1cc(CNCc2cccs2)cc(Br)c1OC | -5.39% (inactive)
O=c1c2ccccc2oc2nc(C3CCCCC3)n(Cc3ccco3)c(=O)c12 | 78.7% (active)
N#Cc1ccc(-c2ccc(F)cc2)nc1Sc1ccccc1 | 8.35% (inactive)
O=C(c1ccc(Cl)cc1)c1ccc(OCC(O)CN2CCCCC2)cc1 (stereo not drawn) | 7.05% (inactive)
CC(=O)Nc1cc2ccc(OC(C)=O)cc2oc1=O | -1.59% (inactive)
O=C(CSCc1ccc(Br)cc1)Nc1ccc(S(=O)(=O)N2CCCCCC2)cc1 | 6.87% (inactive)
CCOC(=O)C1CCN(C(=O)c2oc3ccc(S(=O)(=O)N4CCCCCC4)cc3c2C)CC1 | 8.75% (inactive)
Cc1noc(C)c1S(=O)(=O)N(CC(=O)Nc1ccc2c(c1)OCCO2)c1ccc(C(C)C)cc1 | 36.1% (active)
COc1ccc2c(c1OC)C(=O)c1ccccc1C2=O | 1.8% (inactive)
Clc1ccc2c(c1)C1=C(C(c3ccncc3)O2)C(c2ccc(Br)cc2)n2ncnc2N1 (stereo not drawn) | 44.5% (active)
O=C(NCc1cccnc1)c1ccc(CS(=O)(=O)c2ccc(Br)cc2)o1 | -2.42% (inactive)
O=C(NC1CCCCC1)N1CCc2[nH]c3ccccc3c2C1 | -9.69% (inactive)
COc1ccc(C(=O)Nc2cc(C)ccc2NC(=O)COc2ccccc2)cc1 | -12.5% (inactive)
COc1ccc(NC(C)=O)cc1NC(=O)CN1CCN(c2ccccn2)CC1 | 18.6% (inactive)
Cc1cc(N)n2nc(-c3ccc(C(C)(C)C)cc3)cc2n1 | 31% (active)
CC(=O)c1cnc(SCCN2C(=O)c3ccccc3C2=O)nc1C | -2.62% (inactive)
Cc1ccc(C(=O)c2c(NC(=O)c3ccncc3)sc3c2CCCC3)cc1 | 65.8% (active)
Cc1[nH]n(-c2cccc(Cl)c2)c(=O)c1-c1ccc(Cl)cc1 | 55.6% (active)
Cc1nc(SCC(=O)N2CC(=O)Nc3ccccc32)c2c(C)c(C)sc2n1 | 2.3% (inactive)
CC(Oc1ccc(Cl)cc1Cl)C(=O)/C=C/N(C)C (stereo not drawn) | 27.4% (inactive)

SMILES | inhibition
COc1cccc(-c2nc(S(=O)(=O)c3ccccc3)c(N3CCOCC3)o2)c1 | 15.6% (inactive)
COc1cc(C(=O)N2CCN(C/C=C/c3ccccc3)CC2)cc(OC)c1C | 8.75% (inactive)
Cc1ccc(OCC(O)CN2CCN(CC(O)COc3ccc(C)cc3Cl)CC2)c(Cl)c1 (stereo not drawn) | 94.4% (active)
CC1CC(C)CN(C/C=C/c2ccccc2[N+](=O)[O-])C1 (stereo not drawn) | 7.64% (inactive)
CCC(=O)OCc1c(C(F)(F)F)nn(C)c1Oc1cccc(C(F)(F)F)c1 | -7.2% (inactive)
CC12c3ccccc3C(c3ccccc31)C1C(=O)N(Cc3cccnc3)C(=O)C12 (stereo not drawn) | 4.53% (inactive)
CC1(C)CC(=O)C(C=NCCN2CCN(C(=S)Nc3cccc(Cl)c3)CC2)=C(O)C1 | 1.4% (inactive)
O=C(COc1ccccc1)NCc1ccc2c(c1)OCO2 | 9.88% (inactive)
CCCCNCc1ccc(SC)cc1 | 3.73% (inactive)
c1ccc(C2CCC(N3CCC(N4CCCCC4)CC3)CC2)cc1 (stereo not drawn) | 1.52% (inactive)
Cc1cccc(NC(=O)CN2C(=O)CNC2=O)c1 | 9.16% (inactive)
C=C(C)COc1ccc(-c2n[nH]c(C)c2-c2ccccc2OC)c(O)c1 | 7.96% (inactive)
O=C(CCCCn1c(=O)[nH]c2ccccc2c1=O)NCc1ccc2c(c1)OCO2 | 1% (inactive)
CCOC(=O)C1=C(CN2CCc3ccccc32)NC(=O)NC1c1cccc([N+](=O)[O-])c1 (stereo not drawn) | 1.33% (inactive)
COCCN1C(=O)c2oc3c(C)cc(C)cc3c(=O)c2C1c1cccc(O)c1 (stereo not drawn) | 4.63% (inactive)
CCOC(=O)c1[nH]c2ccc(C)cc2c1N=C(C)N(C)C | 30.6% (active)
CCOC(=O)c1c(-c2ccc(C)cc2C)csc1NC(=O)CSc1nnnn1C | 66.1% (active)
COc1ccc(N(CC(=O)N/N=C/c2cccc3c2OCCO3)S(=O)(=O)c2ccc(NC(C)=O)cc2)cc1 | 0.15% (inactive)
COc1ccc2nc(N3CCCC(O)C3)c(C#N)cc2c1 (stereo not drawn) | 6.9% (inactive)
O=C(NCCc1ccccn1)c1cc(C(=O)C2CCCCC2)c[nH]1 | -1.83% (inactive)
CCCCNC(=O)C(=O)c1ccccc1NC(C)=O | 7.01% (inactive)
CCOc1c2ccc(C(=O)NCc3ccc4c(c3)OCO4)cc2nn1C | 24.1% (inactive)
CC(=O)Oc1ccc2c(C)c(CC(C)O)c(=O)oc2c1 (stereo not drawn) | 9.1% (inactive)
C/C(=N/NC(=O)c1ccc(NC(=O)c2ccc(F)cc2)cc1)c1ccccc1 | 4.86% (inactive)
O=C(/C=C/c1ccccc1)N/C(=C/c1ccccc1)C(=O)Nc1ccccc1O | 18% (inactive)

SMILES | inhibition
CCOC(=O)CSC1=C(C#N)C(c2ccco2)C(C(=O)OCc2ccccc2)=C(C)N1 (stereo not drawn) | 24.9% (inactive)
COCCCn1c(SCc2cccc(OC)c2)nc2cc(OC)c(OC)cc2c1=N | 21.9% (inactive)
COc1ccccc1Nc1ncnc2c1oc1ccccc12 | 31.2% (active)
c1ccc(-c2cn3c(n2)CCc2ccc4cccnc4c2-3)cc1 | 42.3% (active)
Cn1cccc1Cc1nnc(SCC(=O)NCCc2ccccc2)n1-c1ccc(F)cc1 | 2.46% (inactive)
COc1ccc(-c2cc(C(F)(F)F)nc(S(C)(=O)=O)n2)cc1OC | 87.3% (active)
Cc1ccc(-n2nc(N)c3c(=O)oc(N(C)C)nc32)cc1 | 33.1% (active)
O=C(O)COc1ccc(-c2nccc(-c3cccs3)n2)cc1 | 0.28% (inactive)
C=CCOc1cccc(CNn2cn[nH]c2=S)c1 | 5.3% (inactive)
O=S(=O)(N1CCOCC1)N1CCN(c2ccccc2F)CC1 | -1.25% (inactive)
O=S(=O)(c1cnccc1N1CCN(/N=C/c2ccc(Br)cc2)CC1)N1CCCCC1 | -4.38% (inactive)
Cc1cc(C)c2cc(CN(Cc3cccs3)Cc3nnnn3CC3CCCO3)c(=O)[nH]c2c1 (stereo not drawn) | 17% (inactive)
Cc1ccc2c(c1)-c1c(ssc1=S)C(C)(C)N2C(=O)CN1C(=O)c2ccccc2C1=O | 60.3% (active)
CC(=O)NS(=O)(=O)c1ccc(NC(=O)/C=C/c2ccccc2Cl)cc1 | 4.99% (inactive)
O=C(Nc1cc(-c2nn(CC(=O)N3CCCCC3)c(=O)c3ccccc23)ccc1N1CCOCC1)c1ccc(Cl)cc1 | 0.85% (inactive)
COc1ccc(C(C#N)Nc2ccc(C)cc2)cc1 (stereo not drawn) | 1.82% (inactive)
O=C1/C(=C/c2cccs2)CCc2ccccc21 | 12.8% (inactive)
COc1ccccc1-c1n[nH]c2c1[C@H](C)CC[C@H]2C(C)C | 38% (active)
O=c1c2ccccc2nnn1CSc1nnnn1-c1ccccc1 | 19.6% (inactive)
COc1ccc(C2Nc3ccccc3C(=O)N2Cc2ccccc2)cc1Cn1nnc2ccccc21 (stereo not drawn) | 13.4% (inactive)
O=S(=O)(/N=C(/Nc1ccccn1)c1ccccc1)c1ccc(Cl)cc1 | 1.53% (inactive)
Cc1ccc(C(=O)N2CCN(C(=O)N3CCOCC3)CC2)cc1 | -1.43% (inactive)
Cn1c2c(c(=O)n(C)c1=O)[C@@H]1c3c(ccc4ccccc34)OC[C@@H]1CO2 | 3.76% (inactive)

Source: PubChem BioAssay AID738 (SRMLSC, 2007)
